# Assay results: PubChem BioAssay AID624100 (ICCB-Longwood Screening Facility, Harvard Medical School, 2012)
# This is one part of the list. Unmarked numbers belong to inactive results. Activity calls are given as the source filed them.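 How the source made its calls: active means average inhibition over replicates above about 50%, so the earlier screening hit is confirmed (limit read from the data); inactive means the rest, counted as false positives.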
# Target: Ubiquitin carboxyl-terminal hydrolase isozyme L5 (Homo sapiens) (UniProt Q9Y5K5)
# Test: retest of human UCH37 deubiquitinase inhibitors, confirmation, biochemical, Ub-AMC cleavage rate, fluorescence (AID 624100);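 further: based on cleavage rate fitted by regression over a 30 min kinetic read; 0% = proteasome plus Ub-AMC and 100% = Ub-AMC without proteasome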
# Conditions: Proteasome-bound UCH37, Ub-AMC cleavage fluorescence; at 20 µM; hits give high values
# Sequence of Ubiquitin carboxyl-terminal hydrolase isozyme L5 (Homo sapiens) (Q9Y5K5 whole entry, looked up): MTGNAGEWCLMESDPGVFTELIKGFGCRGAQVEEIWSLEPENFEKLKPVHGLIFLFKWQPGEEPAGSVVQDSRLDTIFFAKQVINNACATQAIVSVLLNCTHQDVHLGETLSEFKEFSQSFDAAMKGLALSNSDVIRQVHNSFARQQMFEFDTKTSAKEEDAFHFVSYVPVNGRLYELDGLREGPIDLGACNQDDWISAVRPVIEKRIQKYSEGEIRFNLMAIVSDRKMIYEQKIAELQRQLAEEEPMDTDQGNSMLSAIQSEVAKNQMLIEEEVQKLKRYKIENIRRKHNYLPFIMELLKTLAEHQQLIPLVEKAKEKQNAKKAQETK
row,Structure (SMILES),inhibition
1,COc1ccc(N2C(=O)/C(=C/c3ccco3)C(=O)NC2=S)cc1,68.9% (active)
2,CCCCCCCCCCCCn1ccc(=N)cc1,40.2%
